# Experimental data from PubChem BioAssay (NCI).
# This is part of a sample that, as a whole, favours compounds with a hit. Of some 83,000 tested, about 20% had one in any assay.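 Cell lines were cultured in 96-well plates, exposed to a single compound concentration, and assessed for percent growth 48 hours later.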 Values without a mark were called inactive. Calls of active or inactive are those of the source. How the source made its calls: active means growth percent below 10; inactive means the rest.
# System: HL-60(TB) leukemia
# Experiment: NCI-60 one-dose screen, 48 h (100 = growth as untreated, 0 = no growth, -100 = all killed)
# Conditions: 10 µM unless noted
row,SMILES,growth
1,Cn1cc(-c2nnc(-c3cn(C)c4ncc(Br)cc34)o2)c2ccccc21,99%
2,O=C(NCOC(O)C(Cl)(Cl)Cl)NCOC(O)C(Cl)(Cl)Cl (stereo not given),0.027% (active)
3,CCN1C(=O)N(CC)C2C1NN=c1s/c(=C\c3ccc[nH]3)c(=O)n12 (stereo not given),-48% (active)
4,COc1cc(CCc2cc(NC(=O)c3ccc(N4C[C@@H](C)N[C@@H](C)C4)cc3)n[nH]2)cc(OC)c1,12.5%
5,CC(=O)c1c(C)[nH]c(-c2nc3ccc(N4CCN(C)CC4)cc3[nH]2)c1-c1ccc(OCC2CCOCC2)cc1,-12.9% (active)
6,O=C1CCC(C(=O)N/N=C/c2cc(F)ccc2F)N1 (stereo not given),99.2%
7,COc1ccc(/C=C/c2nc(N3CCOCC3)c3nc(Cl)c(Cl)cc3n2)cc1OC,91.9%
8,CCOC(=O)c1ccc2c(c1)c1c(C)c3cnccc3c(C)c1n2C,-18.8% (active)
9,Cc1cc(C(=O)O)c(C)n1-c1cccc(C(=O)O)c1,56.2%
10,Cc1ccc(NC(=O)C2CCC(CN3CCN(C)CC3)CC2)cc1Nc1nccc(-c2cccnc2)n1 (stereo not given),110%
11,Nn1c(CN2CCN(c3cc4c(cc3F)c(=O)c(C(=O)O)cn4C3CC3)CC2)n[nH]c1=S,101%
12,N#Cc1ccc(O)c(C2=NCC(Cc3ccccc3)O2)c1 (stereo not given),44%
13,Cc1c(C(=O)O)nnn1-c1nccs1,95.5%
14,N/C(=N/N=C/c1ccccc1)N/N=C\c1ccccc1,44.2%
15,CCOC(=O)C1=C(CCl)NC(=O)NC1c1ccc2c(c1)OCO2 (stereo not given),56.9%
16,C=C1C(=O)O[C@H]2[C@H]1CC/C(COC(=O)c1cc3cc(Cl)ccc3[nH]1)=C\CC[C@@]1(C)O[C@@H]21,-46% (active)
17,COc1cc(/C=N/NC(=O)c2ccc3nc(-c4ccc(Cl)cc4)[nH]c3c2)cc(OC)c1OC,44.9%
18,O=C1OC[C@H]2[C@H](c3ccc(O)c(O)c3)c3cc(O)c(O)cc3C[C@H]12,217%
19,N=C(N)SCc1c2ccccc2c(CSC(=N)N)c2ccccc12,20.8%
20,CCOC(=O)C#Cc1c(C(=O)OCC)nnn1Cc1ccc(C(F)(F)F)cc1,39%
21,c1ccc(Nc2nnc(-c3cc(-c4cccnc4)n(-c4ccccc4)n3)s2)cc1,70.8%
22,O=C1OC(c2ccccc2)(c2ccccc2)c2ccsc21,86.6%
23,CCOc1cc(\C=N/N=C(N)/C(N)=N\N=C/c2ccc(O)c(OCC)c2)ccc1O,121%
24,O=C(NCCNCCO)c1cc([N+](=O)[O-])cc([N+](=O)[O-])c1O,102%
25,N#Cc1cnn2c(-c3ccc(Cl)cc3)nc(NCCc3ccccc3)nc12,85.1%
